PfHsp40 yeast: rescue of yeast from PfHsp40 toxicity, primary screen, S. cerevisiae, ATP luminescence; S. cerevisiae expressing PfHsp40, growth rescue; growth rescue, % at 12.5 µM; hit rate 0.68% among 340,000; AID 504582, 2011; in the data active = growth rescue above about 28%, passing the limit was not always enough;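 also: yeast W303a lacking pdr1 and pdr3 grown in galactose medium; growth measured after three days at 30 °C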
Sa ugtP lethal: growth inhibition of ugtP-null S. aureus, primary screen, RN4220 ugtP deletion, OD600. growth inhibition, % (test concentration not listed). 16 h. hit rate 0.54% among 330,000; in the data active = growth inhibition above about 68%;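 also: plate controls were untreated wells for no effect and antibiotic for full effect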
Sa RN4220 lethal: growth inhibition of S. aureus RN4220, primary screen, OD600; inhibition, % (test concentration not listed); hit rate 0.33% among 330,000; 16 h; AID 1259311, 2017; in the data active = inhibition above about 85%;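 also: plate controls were untreated cells for no effect and reference antibiotic for full effect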
PrPC TRFRET: inhibitors of human cell surface prion protein PrPC, primary screen, cell-based, TR-FRET; Major prion protein (Homo sapiens), P04156; hit rate 0.43% among 370,000; TR-FRET read-out; inhibition, % at 13.8 µM; AID 720596, 2013; in the data active = inhibition above about 24%; also: 0% = median of the test wells and 100% = reference compound wells
DUSP3 inh: VHR1 phosphatase inhibitors, primary screen, biochemical, absorbance, uHTS; recombinant VHR phosphatase, pNPP absorbance; inhibition, % at 13.3 µM; AID 1654, 2009; Dual specificity protein phosphatase 3 (Homo sapiens), P51452; hit rate 0.52% among 290,000; in the data active = inhibition above about 50%
Target sequence (P51452 whole entry, looked up): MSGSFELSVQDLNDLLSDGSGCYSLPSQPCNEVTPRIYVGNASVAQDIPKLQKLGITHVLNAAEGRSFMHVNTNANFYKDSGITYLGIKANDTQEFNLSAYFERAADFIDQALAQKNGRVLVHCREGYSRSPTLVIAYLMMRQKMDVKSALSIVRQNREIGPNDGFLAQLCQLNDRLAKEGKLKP
The depositor's hits bear a star; · = not tested or not shown. Hits are enriched below; roughly 1.8% of the tested compounds scored in any of these assays.

SMILES	PfHsp40 yeast	Sa ugtP lethal	Sa RN4220 lethal	PrPC TRFRET	DUSP3 inh
CC(CC1CC(COCC(C)C)OC1=O)=NNC(N)=S (centres undefined)	·	6	4	·	·
CCC(C)C(CNC)NCC(Cc1ccc(O)cc1)NCC(C)(C)C (centres undefined)	·	-3	5	·	·
O=C(NN=Cc1cc([N+](=O)[O-])ccc1O)C1CC1	·	80	90*	·	·
CC(=O)OC(C)(C)/C=C/C(=O)[C@](C)(O)C1[C@H](O)C[C@@]2(C)C3CC=C4C(C[C@H](O)C(=O)C4(C)C)[C@]3(C)C(=O)C[C@]12C (some centres undefined)	-1	·	·	·	·
CCCc1cc(=O)oc2cc(OCC(=O)Nc3ccc(S(N)(=O)=O)cc3)ccc12	0	-7	-7	6	57*
O=c1cnn([C@@H]2O[C@H](CO)[C@@H](O)[C@H]2O)c(=O)[nH]1	61*	·	·	·	1
Cc1cccc(CS(=O)(=O)c2nnc([C@H](Cc3ccccc3)NC(=O)OC(C)(C)C)o2)c1	373*	38	5	·	-7
Cc1cc(NCCCn2ccnc2)n2ncc(-c3ccc(Cl)cc3)c2n1	0	91*	30	6	25
COc1ccccc1/C=C1\SC(=S)N(NS(=O)(=O)c2ccccc2)C1=O	0	70	88*	2	·
CC(C)CCOC(=O)C[N+](C)(C)CCOC1CC2CCC1(C)C2(C)C (centres undefined)	-1	101*	45	15	30
COC(=O)C1=C(c2ccc(OC)c(OC)c2)CC2CCC1N2C(=O)N1CCC(O)CC1 (centres undefined)	·	2	2	·	·
Cc1ccc(C(=O)Nc2ccc3ccccc3n2)cc1	0	-1	7	-10	-25
c1ccc(-c2ccccc2-c2nc(-c3ccncc3)no2)cc1	32*	8	10	-7	15
CCOC(=O)Cc1csc(NC(=S)NC(=O)c2ccccc2C)n1	1	8	2	1	53*
CN(Cc1nc(-c2ccncc2)no1)S(=O)(=O)c1ccc(Br)cc1	1	-1	-15	-2	16
CCOC(=O)c1sc(CS(=O)(=O)c2ccc(Cl)cc2)nc1C	3	13	3	-4	19
Cc1ccsc1/C=C/c1ccc2cccc(O)c2n1	446*	-11	5	-20	41
CCCCCC(=O)Nc1cccc(C2=NOC3(C2)CC(C(N)=O)N(C(=O)c2ccccc2C(=O)c2ccccc2)C3)c1 (centres undefined)	·	-10	7	·	·
O=c1c2ccccc2oc2cc(-c3ccc4[nH]ccc4c3)ccc12	11	88*	88*	15	·
C=CCC(CC(=O)N(CCO)Cc1ccccc1)C(=O)NCC(OC(=O)C(CC=C)Cc1ccc(F)cc1)c1ccccc1 (centres undefined)	·	9	-8	·	·
Cn1cccc1C=NNC(=O)C(O)c1ccccc1 (centres undefined)	·	5	4	·	·
O=C(CCN1CCOCC1)N/N=C/c1cc(Br)cc(Br)c1O	40*	·	·	6	16
Cc1onc(-c2c(Cl)cccc2Cl)c1COC(=O)c1ccc([N+](=O)[O-])cc1	0	8	3	1	0
CCCOC(=O)c1ccc(-[n+]2c(-c3ccccc3)cc(-c3ccccc3)cc2-c2ccccc2)cc1	2	100*	101*	4	·
CCc1ccc(C(C)=NNc2ccc([N+](=O)[O-])cc2)cc1	·	2	-8	·	·
SMILES	PfHsp40 yeast	Sa ugtP lethal	Sa RN4220 lethal	PrPC TRFRET	DUSP3 inh
C=C(C)COc1ccc(-c2[nH]ncc2-c2ccc(OC)cc2)c(O)c1	92*	0	-12	10	35
O=C(Cc1ccccc1)NN=Cc1cccn1-c1ccc([N+](=O)[O-])cc1	·	-3	5	·	·
CCn1cc(C(=O)O)c(=O)c2cc(F)c(N3CCN(C(=S)NC(=O)c4cccc(F)c4)CC3)cc21	1	9	12	2	12
CCCCCCCn1c(=O)c(C(=O)Nc2cnccn2)c(O)c2ccccc21	12	98*	98*	6	4
CCOC1OC(C(=O)O)=CC(c2ccccc2)C1CCCO (centres undefined)	·	1	4	·	·
O=[N+]([O-])c1cccc(CN2C(Cc3ccccc3)COCCS2(=O)=O)c1 (centres undefined)	·	7	9	·	·
CNCC(C)NCC(Cc1ccccc1)NCCc1ccccc1 (centres undefined)	·	-2	-3	·	·
C=CCC[C@@H](Cc1ccc(F)cc1)C(=O)OC[C@@H](Cc1c[nH]c2ccccc12)NC(=O)[C@H](CC=C)CC(=O)NCCO	14	·	·	-1	·
O=C(C1=C(O)C(=O)N(CCN2CCOCC2)C1c1cccc(O)c1)c1cc2ccccc2o1 (centres undefined)	0	0	-1	1	-4
CCN(c1cccc(C)c1)c1nc2ccsc2c(=O)s1	2	88*	-3	5	-2
CC12C(=O)N(c3nccs3)C(=O)C1(C)C1CCC2O1 (centres undefined)	·	1	1	-7	·

High-throughput results deposited in PubChem by several laboratories.
